# From PubChem BioAssay AID1259421 (Broad Institute, 2018)
# Where “and” joins values, the source holds several entries; their conditions need not be identical. Equal values may be shown once. About 610 (9.5%) of roughly 6,400 compounds were called active. Rule as the data show it: active = activity change below about -70%; inconclusive = no clear call, values can overlap the other calls; inactive = above that. Only a selection was taken, and actives are over-represented in it overall. A structure can be active in one record and inactive in another.
# Assay: Toxoplasma gondii ME49Luc growth in HeLa cells, luciferase, no IFN-y, primary screen (AID 1259421)
# Details: T. gondii ME49Luc in HeLa, 72 h, stronger effect = lower value, concentration not given here
row,Compound,"activity change, negative = inhibition"
1,COc1c(CC(=O)c2cc3c(cc2O)OC(C)(C)C(O)C3)ccc2c1C=CC(C)(C)O2 (centres undefined),16.9% (inactive)
2,NC(=S)N/N=C/c1ncccc1N,-83.2% (active)
3,Nc1nnnn1-c1ccccc1,6.66% (inactive)
4,Cc1cc(/C=C/C#N)cc(C)c1Nc1ccnc(Nc2ccc(C#N)cc2)n1,17.7% (inactive)
5,CCCCCN(CCCOC)C(=O)[C@@H](CCC(=O)O)NC(=O)c1ccc(Cl)c(Cl)c1,5.05% (inactive)
6,C[C@@H](NCCCc1cccc(C(F)(F)F)c1)c1cccc2ccccc12,58.2% (inactive)
7,NC(C(=O)O)[C@@H]1CC(Cl)=NO1 (some centres undefined),-82% (active)
8,N#Cc1ccncn1,17.2% (inactive)
9,CCC(C(=O)O)c1ccc(N2Cc3ccccc3C2=O)cc1 (centres undefined),122% (inactive)
10,O=C(NC1CCN(Cc2ccccc2)CC1)c1ccc(I)cc1,21.8% (inactive) and 21.3% (inactive)
11,O=C1C(=O)N(Cc2ccc(Cl)c(Cl)c2)c2ccccc21,25.2% (inactive) and 12.2% (inactive)
12,CC(C)(c1ccc(O)cc1)c1ccc(O)cc1,6.99% (inactive)
13,Cc1ccc(S(=O)(=O)c2ccc([N+](=O)[O-])o2)cc1,10.8% (inactive)
14,C=C1c2cccc(O)c2C(=O)C2C(=O)[C@]3(O)C(=O)C(C(N)=O)C(=O)[C@@H](N(C)C)[C@@H]3[C@@H](O)[C@H]12 (some centres undefined),-67.5% (inactive) and 19% (inactive)
15,CC(=O)OCC(=O)[C@@]12OC(C)(C)O[C@@H]1CC1C3C[C@H](F)C4=CC(=O)C=C[C@]4(C)[C@@]3(F)[C@@H](O)C[C@@]12C (some centres undefined),8.91% (inactive) and 0.0222% (inactive)
16,O=c1[nH]c(-c2ccc(C(F)(F)F)cc2)nc2c1CSCC2,29.4% (inactive)
17,COc1ccc2c(OCc3nnc4ccc(-c5ccccc5)nn34)ccnc2c1,4.78% (inactive)
18,C[C@]12CC[C@H](O)CC1=CCC1C2CC[C@]2(C)C(n3cnc4ccccc43)=CCC12 (some centres undefined),-67.5% (inactive)
19,O=C1c2ccccc2C(Cc2ccnc(F)c2)(Cc2ccnc(F)c2)c2ccccc21,21.9% (inactive) and 12.1% (inactive)
20,COc1cccc2cc(-c3nc(C4CCC(C(=O)O)CC4)n4ncnc(N)c34)[nH]c12 (centres undefined),-19.8% (inactive)
21,CC(=O)OCC(=O)[C@@]1(O)CCC2C3CCC4=CC(=O)CC[C@]4(C)C3C(=O)C[C@@]21C (some centres undefined),-24.8% (inactive)
22,C#C[C@]1(OC(C)=O)CCC2C3CCC4=CC(=O)CC[C@@H]4C3CC[C@@]21C (some centres undefined),-79.9% (active) and -90.3% (active)

row,Compound,"activity change, negative = inhibition"
1,O[C@H](CNC[C@@H](O)[C@H]1CCc2cc(F)ccc2O1)[C@@H]1CCc2cc(F)ccc2O1,9.73% (inactive)
2,CCC(=O)OCC(=O)C1(OC(=O)CC)[C@H](C)C[C@H]2C3[C@H](Cl)CC4=CC(=O)C=C[C@]4(C)[C@H]3[C@@H](O)C[C@@]21C (some centres undefined),11.6% (inactive)
3,N#CC[C@@H](C1CCCC1)n1cc(-c2ncnc3[nH]ccc23)cn1,1.99% (inactive)
4,COc1ccc(NC(=O)c2ccc(-c3ccc(-c4noc(C)n4)cc3C)cc2)cc1N1CCN(C)CC1,-78.7% (active) and -44.9% (inactive)
5,CC#CCOC(=O)c1c(C)nc2sc3c(c2c1N)CCC(O)C3 (centres undefined),49.7% (inactive) and 66.7% (inactive)
6,Cc1ccc(NC(=O)C(C)C)cc1C1CCN(Cc2ccc(Oc3ccc(F)c(F)c3)cc2)CC1,-59.6% (inactive)
7,CCCc1c(OCCCCc2nn[nH]n2)ccc(C(C)=O)c1O,3.01% (inactive)
8,Nc1ccccc1NC(=O)c1ccc(CNc2nccc(-c3cccnc3)n2)cc1,-79.8% (active) and -89.7% (active)
9,O/N=C/c1ccc(-c2ccc(O)c(F)c2)c(Cl)c1O,-85.3% (active)
10,c1cc(-c2cnn3cc(-c4ccc(N5CCNCC5)cc4)cnc23)c2cccnc2c1,-84.7% (active)
11,COc1cc(NS(C)(=O)=O)ccc1Cc1c2ccccc2nc2ccccc12,-78.8% (active)
12,COc1ccc(-c2cc(=O)c3c(OC)c(OC)c(OC)c(OC)c3o2)cc1OC,14.2% (inactive)
13,C(=N\NC1=NCCN1)/c1c2ccccc2c(/C=N/NC2=NCCN2)c2ccccc12,-58.3% (inactive)
14,C=C[C@@H]1C[C@]1(NC(=O)[C@@H]1C[C@@H]2CN1C(=O)[C@H](C(C)(C)C)NC(=O)O[C@@H]1C[C@H]1CCCCCc1nc3ccc(OC)cc3nc1O2)C(=O)NS(=O)(=O)C1CC1,0.122% (inactive)
15,Fc1ccc2c(CCNCc3cccc(OCC(F)(F)C(F)F)c3)c[nH]c2c1,38.3% (inactive)
16,CCCS(=O)(=O)Nc1ccc(F)c(C(=O)c2c[nH]c3ncc(Cl)cc23)c1F,-26.4% (inactive)
17,C=C1c2c(Cl)ccc(O)c2C(=O)C2C(=O)[C@]3(O)C(=O)C(C(N)=O)C(=O)[C@@H](N(C)C)[C@@H]3[C@@H](O)[C@H]12 (some centres undefined),-9.94% (inactive) and 7.28% (inactive)
18,O=C1NCc2c1c1c3ccccc3[nH]c1c1[nH]c3ccccc3c21,2.85% (inactive)
19,CN1N=C(C(N)=O)CCC1=O,5.39% (inactive)
20,CCCCCCCC/C=C/CCCCCCCC(=O)NCc1ccc(O)c(OC)c1,6.46% (inactive)
21,CC(C)(C)c1[nH]cnc1/C=c1\[nH]c(=O)/c(=C/c2ccccc2)[nH]c1=O,-85.5% (active)
22,CNC(=O)c1cc(Oc2ccc(NC(=O)Nc3ccc(Cl)c(C(F)(F)F)c3)c(F)c2)ccn1,-86.3% (active) and -83.6% (active)

row,Compound,"activity change, negative = inhibition"
1,C[C@H]1O[C@@H](O[C@H]2[C@@H](O)C[C@H](O[C@H]3[C@@H](O)C[C@H](O[C@H]4CC[C@]5(C)C6C[C@@H](O)[C@]7(C)[C@@H](C8=CC(=O)OC8)CC[C@]7(O)C6CC[C@@H]5C4)O[C@@H]3C)O[C@@H]2C)C[C@H](O)[C@@H]1O (some centres undefined),-76.7% (active) and -101% (active)
2,CC(C)CC1C(=O)N2CCC[C@H]2C2(O)O[C@](NC(=O)C3C=C4c5cccc6[nH]c(Br)c(c56)C[C@H]4N(C)C3)(C(C)C)C(=O)N12 (some centres undefined),-3.42% (inactive)
3,CCC(C)[C@H]1O[C@]2(C=C[C@@H]1C)C[C@@H]1C[C@@H](C/C=C(\C)[C@@H](OC3C[C@H](OC)C(O[C@H]4C[C@H](OC)[C@@H](NC(C)=O)[C@H](C)O4)[C@H](C)O3)[C@@H](C)/C=C/C=C3\CO[C@@H]4[C@H](O)C(C)=C[C@@H](C(=O)O1)[C@]34O)O2 (some centres undefined),-6.74% (inactive)
4,O=S(=O)(NCCNC/C=C/c1ccc(Br)cc1)c1cccc2cnccc12,4.5% (inactive) and -8.12% (inactive)
5,CO[C@H]1C=CO[C@@]2(C)Oc3c(C)c(O)c4c(O)c(c5c(nc6cc(C)ccn65)c4c3C2=O)NC(=O)/C(C)=C\C=C[C@H](C)[C@H](O)[C@@H](C)[C@@H](O)[C@@H](C)[C@H](OC(C)=O)[C@@H]1C,-17.3% (inactive)
6,C=CC(=O)Nc1cccc(Nc2nc(Nc3ccc(N4CCN(C(C)=O)CC4)cc3OC)ncc2C(F)(F)F)c1,15.7% (inactive)
7,CCOC(=O)[C@H](CCc1ccccc1)N[C@@H](C)C(=O)N(CC(=O)O)C1Cc2ccccc2C1,7.2% (inactive)
8,CC(C)(C)CC(=O)OCC(=O)[C@@]1(O)CCC2C3CCC4=CC(=O)C=C[C@]4(C)C3[C@@H](O)C[C@@]21C (some centres undefined),-8.37% (inactive)
9,CC(C)C(=O)OC[C@H]1O[C@@H](n2ccc(N)nc2=O)[C@](C)(F)[C@@H]1OC(=O)C(C)C,23.1% (inactive)
10,CNC(=O)c1ccccc1Nc1nc(Nc2ccc(N3CCOCC3)cc2OC)ncc1Cl,-73.7% (active) and -87.3% (active)
11,Brc1c(Br)c(Br)c2n[nH]nc2c1Br,5.07% (inactive) and 22.5% (inactive)
12,COc1ccc(CN(CCN(C)C)c2ccccn2)cc1,18% (inactive) and 6.75% (inactive)
13,NCCCCNS(=O)(=O)c1ccc2c(Cl)cccc2c1,2.08% (inactive)
14,C[C@H](Cn1cnc2c(N)ncnc21)OCP(=O)(O)O,8.95% (inactive)
15,CNC1CCCN(c2c(F)cc3c(=O)c(C(=O)O)cn(C4CC4)c3c2OC)C1 (centres undefined),0.884% (inactive)
16,OCc1cncc(F)c1,11.3% (inactive)
17,CC1(C)C(=O)C=C[C@@]2(C)C1CC(=O)[C@]1(C)C2CC[C@@]2(C)[C@H](c3ccoc3)OC(=O)[C@H]3O[C@]321 (some centres undefined),30.3% (inactive)
18,CC(NCC(O)CP(=O)(O)CC1CCCCC1)c1ccc(Cl)c(Cl)c1 (centres undefined),-2.11% (inactive)
19,COc1ccc(-c2coc3c(O)c(O)c(OC)cc3c2=O)cc1,77.9% (inactive)
20,Cc1ccc(-c2nn(C(C)(C)C)c3ncnc(N)c23)cc1,-88.2% (active) and -83% (active)
